Source: PubChem BioAssay AID624296 (National Center for Advancing Translational Sciences (NCATS), 2012)
Hit rate of the full screen: of about 350,000 compounds, about 9,900 (2.8%) were called active. About 15% were inconclusive and are not listed. Calls come from the whole dose curve; as a rule, active = well fitted activation curve with a large enough effect; inconclusive = small, poorly fitted or top-dose-only effect; inactive = no such curve, though single readings can be large or run the other way. The list comes from a sample in which actives are over-represented; it also holds similar structures and randomly drawn compounds. Entries that show only a call come without a potency.

assay: A quantitative high throughput screen for small molecules that induce DNA re-replication in MCF 10a normal breast cells.; note: nearly all actives have a fitted effect of over 50% in size; conditions: MCF 10A DNA re-replication, Hoechst nuclear intensity, 48 h; series mostly up to 46.1 µM
Source text: H Molecular Libraries Probe Production Network [MLPCN]
NIH Chemical Genomics Center [NCGC]
Assay Provider: Melvin DePamphilis, NICHD, NIH
Eukaryotic cells normally restrict genome duplication to once per cell division. When this process is aberrant, DNA re-replication occurs when cells reinitiate DNA replication before the first round of replication is complete. DNA re-replication induces the DNA damage response, arrests cell proliferation, and triggers apoptosis. The cell cycle components cyclin A, Cdt-1, Cdc6 and geminin are critical regulators of this process and their misregulation results in DNA re-replication in normal and cancer cells. To identify compounds that induce re-replication in normal cells, an image-based assay was used to measure DNA content of nuclei, as detected by the fluorescent DNA binding dye, Hoechst. Cell nuclei were imaged by a fluorescence scanning plate imager and compounds that induce DNA re-replication were identified by the increase of nuclei with elevated fluorescence intensity
For screening, 250 cells in 5 uL/well were dispensed into black clear 1536-well plates (Aurora) using a solenoid-based dispenser. Following transfer of 23 nL compound or DMSO vehicle by a pin tool, the plates were incubated 48 hr at 37 C and 5% CO2. After addition of 1 uL/well Hoescht stain, the plates were incubated 40 min at 37 C, 5% CO2 and total intensity of fluorescent objects (nuclei) were enumerated by an Acumen Explorer Ex3 (TTP LabTech) fluorescence scanning plate imager (405 nm excitation, 500-530 nm emission).
Keywords: NIH Roadmap, MLPCN, MLI, MLSMR, qHTS, NCGC, DNA replication, cancer
Potency is the fitted concentration of half-maximal effect.

Row | SMILES | Potency
1 | COc1cc(OC)cc(C2(C#N)CCN(C)CC2)c1 | inactive
2 | COc1ccc2c(c1)NP(=S)(c1ccccc1)N2 (centres undefined) | inactive
3 | CN(C)CC1Oc2ccccc2OC1(O)c1ccccc1 (centres undefined) | 2590 nM (active)
4 | C/C(CCc1c[nH]c2ccccc12)=N\O | inactive
5 | NC(=O)Cn1cc(C(=O)c2ccccc2F)c2ccccc21 | 580 nM (active)
6 | CN=C(NC#N)NCCSCc1nc[nH]c1C | inactive
7 | CCOc1ccc(CN(CCCl)CCCl)cc1C(=O)OC | inactive
8 | C[C@]12CCC3C(CC[C@H]4[C@H](O)[C@H](O)CC[C@]34C)C1CC[C@@H]2O (some centres undefined) | inactive
9 | CCC(=O)c1ccc(OCC(=O)N2CCN(CC(=O)Nc3ccc(C)cc3)CC2)cc1 | inactive
10 | CC1C(=O)OC2CCN3CC=C(COC(=O)C(C)(O)C1(C)O)C23 (centres undefined) | inactive
11 | c1ccc(C(CN2CCCCC2)c2ccccc2)cc1 | inactive
12 | C[C@]12CCCCC1=CC(=O)C1C2CC[C@@]2(C)C1C[C@@H](F)[C@@H]2O (some centres undefined) | inactive
13 | Cc1cccc([C@H](C)c2cnc[nH]2)c1C | inactive
14 | C/C(=N/O)c1ccc2ccc3ccccc3c2c1 | 25900 nM (active)
15 | COc1ccc(C2CC(c3cccs3)=NN2c2nc(C)c(C(C)=O)s2)cc1OC (centres undefined) | 3260 nM (active)
16 | C[C@]12CC[C@H](O)CC1=C([N+](=O)[O-])CC1C2CC[C@@]2(C)C1CC[C@@H]2O (some centres undefined) | inactive
17 | CCOC(=O)c1c(N)n(CCN2CCOCC2)c2nc3ccccc3nc12 | inactive

Row | SMILES | Potency
18 | Oc1ccc2c3c1OC1[C@H](O)CC[C@@]4(O)[C@@H](C2)N(CC2CC2)CC[C@]314 (some centres undefined) | inactive
19 | CCOC(=O)c1c(N)n(Cc2ccccc2)c2nc3ccccc3nc12 | inactive
20 | O=c1[nH]c(CN2CC=C(c3ccccc3)CC2)nc2scc(-c3cccs3)c12 | 25900 nM (active)
21 | O=[N+]([O-])c1cnc2ccc3ccccc3c2c1 | inactive
22 | C=C(C)C1(CCCC)C(=O)NC(=S)NC1=O | inactive
23 | COc1ccc2c3c1O[C@H]1C[C@@H](O)C=C[C@@]31CCN(C)C2 | inactive
24 | O=C1NC(=O)C(Cc2ccccc2)C(=O)N1 | inactive
25 | c1ccc2sc(SNC3CCCCC3)nc2c1 | inactive
26 | Nc1ccc(Cc2ccc(N)c(Cl)c2)cc1Cl | inactive
27 | Cc1ncsc1CCCl | inactive
28 | C=CCN1CCC23c4c5ccc(O)c4O[C@H]2C(=O)CC[C@@]3(O)C1C5 (some centres undefined) | inactive
29 | CCc1ccc(OCC(=O)N2CCN(CC(=O)Nc3ccccc3Cl)CC2)cc1 | inactive
30 | CC(CC(C#N)(c1ccccc1)c1ccccc1)N1CCCCC1 (centres undefined) | inactive
31 | CCOC(=O)CC(SP1(=S)OCC2(CCCCO2)C(C2CCCCO2)O1)C(=O)OCC (centres undefined) | inactive
32 | Cn1cc(C(=O)OCC(=O)N2CCCC2)c2ccccc21 | inactive
33 | CCNC[C@H](O)c1cccc(O)c1 | inactive
34 | COc1cc(Cn2c(N)c(C(=O)NCc3ccco3)c3nc4ccccc4nc32)cc(OC)c1OC | 2310 nM (active)
